Screens (PubChem BioAssay)
Only some compounds are listed: those with a hit (about 19% of all), similar ones and a draw of the others.
TDP1 cell CPT: qHTS for Inhibitors of human tyrosyl-DNA phosphodiesterase 1 (TDP1): qHTS in cells in presence of CPT. chicken DT40 Tdp1-/-;hTDP1 cells + 20 nM CPT, ATP luminescence, 48 h. Potency, µM (highest dose often 46.2 µM), for inactives: top-dose activity change, negative = growth inhibition, usual class: inhibitors. 420,000 compounds, 12% hits. AID 686979, 2013; note: potency is the fitted concentration of half-maximal effect; nearly all actives have a fitted effect of over 55% in size
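Chicken DT40 Tdp1-/- cells complemented with human TDP1, 400 cells/well, exposed to compounds plus 20 nM camptothecin for at least 48 h at 37 C; viability read as ATP content by CellTiter-Glo luminescence.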
TDP1 cell noCPT: qHTS for Inhibitors of human tyrosyl-DNA phosphodiesterase 1 (TDP1): qHTS in cells in absence of CPT. DT40 Tdp1-/- hTDP1 cells, no CPT, ATP luminescence, 48 h. Potency, µM (titrated, usually from 46.2 µM), for inactives: at the top dose activity change, negative = growth inhibition, hits mostly inhibitors. 420,000 compounds, 15% hits; note: potency is the fitted concentration of half-maximal effect; nearly all actives have a fitted effect of over 55% in size
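Chicken DT40 Tdp1-/- cells stably complemented with human TDP1 were seeded at 400 cells/well with DMSO in place of 20 nM camptothecin. After compound pinning, cells grew at least 48 hr at 37 °C; viability read by CellTiter-Glo luminescence.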
HT1080-NT tox: qHTS for induction of synthetic lethality in tumor cells producing 2HG: qHTS for the HT-1080-NT fibrosarcoma cell line | HT-1080-NT fibrosarcoma viability, CellTiter-Glo ATP luminescence, 48 h | Potency, µM (series often up to 46.1 µM), for the others: at the top dose activity, negative = less viability, hits mostly cytotoxic | 360,000 compounds, 1.6% hits;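 note: NT is the 2HG producing partner of a matched IDH1 knockdown line; potency is the fitted concentration of half-maximal effect; 0% = DMSO-treated cells and -100% = media-only wells without cells; nearly all actives have a fitted effect of over 55% in size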
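750 cells/well, RPMI + 5% FBS; 2 h settle, compound pin-transfer, 48 h at 37 degrees C. CellTiter-Glo 10 min RT, luminescence. Normalized to DMSO and media-only wells.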
IL-1B inflam inh: qHTS for Inhibitors of Inflammasome Signaling: IL-1-beta AlphaLISA Primary Screen; activity change, % at 57.5 µM; 360,000 compounds, 4.7% hits; AID 743279, 2014; THP-1 LPS/ATP IL-1B secretion, AlphaLISA, 16 h; hits give low values; in the data active = activity change below about -50%; inconclusive = mostly about -30% to -49%
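Secreted IL-1B measured by AlphaLISA bead assay after 16 h compound exposure of THP-1 cells; compounds (final up to 57.5 uM) added 1 h before LPS (250 ng/mL) and ATP (1.25 mM) stimulation; lower signal means less secretion.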
ELG1 DNA repair: qHTS screen for small molecules that inhibit ELG1-dependent DNA repair in human embryonic kidney (HEK293T) cells expressing luciferase-tagged ELG1; HEK293T ELG1-luciferase reporter, luminescence, 16 h; DNA damage induced by 5-fluorouridine; Potency, µM (series often up to 46.1 µM), without a hit: at the highest dose activity change, negative = inhibition, most hits filed as inhibitors; 330,000 compounds, 2.3% hits; AID 504467, 2011; note: potency is the fitted concentration of half-maximal effect; nearly all actives have a fitted effect of over 55% in size
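Overnight (16 hr) co-exposure of 2,000 cells/well to 5-fluorouridine and compound at 37 °C preceded detection. Luciferase was quantified via ONE-Glo luminescence; loss of signal denotes inhibition.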
HT1080 IDH1KD tx: qHTS for induction of synthetic lethality in tumor cells producing 2HG: qHTS for the HT-1080-IDH1KD cell line; HT-1080 IDH1 knockdown viability, ATP luminescence, 48 h; Potency, µM (series often up to 46.1 µM), for the others: top-dose activity, negative = toxicity, actives largely listed as cytotoxic; 360,000 compounds, 2% hits;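 note: potency is the fitted concentration of half-maximal effect; 0% = DMSO wells and -100% = cell-free medium wells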
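In this qHTS, HT-1080 cells depleted of IDH1 are exposed for 48 h at 37 °C to compound titrations. Toxicity is scored from CellTiter-Glo luminescence, with DMSO as full viability and medium alone as none.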
An asterisk follows results filed as active; [ ] = dose if it differs, or a comment. Unless noted, calls come from the whole dose curve; as a rule, active = well fitted curve in the direction sought with a large enough effect; inconclusive = small, poorly fitted or top-dose-only effect, or another doubt; inactive = no such curve, though single readings can be large; an effect the other way counts as inactive or inconclusive. Unless noted, % is set by controls: 0 for no effect and ±100 for the full control effect.

COc1cc(C2c3c(-c4cc(C)ccc4O)n[nH]c3C(=O)N2Cc2cccnc2)cc(OC)c1OC (configuration not stated) was read as TDP1 cell CPT 7% and TDP1 cell noCPT -11%.
For COc1ccc(NCc2nn(CC(=O)c3ccc(Br)cc3)c3[n+]2CCCCC3)cc1 the results were TDP1 cell CPT inconclusive, TDP1 cell noCPT 16µM*, HT1080-NT tox 15%, IL-1B inflam inh inconclusive, ELG1 DNA repair -1% and HT1080 IDH1KD tx -2%.
For COc1cc(CN2C[C@@H](CO)O[C@@H](n3cnc4c(N5CCN(C)CC5)ncnc43)C2)cc(OC)c1OC the results were TDP1 cell CPT -20%, TDP1 cell noCPT -14%, HT1080-NT tox inconclusive, IL-1B inflam inh 14 and HT1080 IDH1KD tx 11%.
`Cc1ccc(C2CC(=O)C=C(Nc3ccc(Cl)cc3)C2)cc1` (configuration not stated) gave TDP1 cell CPT inconclusive, TDP1 cell noCPT inconclusive, HT1080-NT tox 0%, IL-1B inflam inh 17, ELG1 DNA repair 2% and HT1080 IDH1KD tx 4%.
`C[n+]1c2n(c3ccccc31)N=C(c1ccc(Br)cc1)CS2` gave TDP1 cell CPT 0.65µM*, TDP1 cell noCPT 0.52µM*, HT1080-NT tox inconclusive, IL-1B inflam inh -89*, ELG1 DNA repair -25% and HT1080 IDH1KD tx 13µM*.
`CC(C)NC(=O)C1(C#N)C=C1c1ccccc1` (configuration not stated) gave TDP1 cell CPT inconclusive, TDP1 cell noCPT 16µM*, HT1080-NT tox 16µM*, IL-1B inflam inh -84* and HT1080 IDH1KD tx inconclusive.
Screening NCC(c1ccccc1)(c1ccccc1)c1ccccc1 returned TDP1 cell CPT inconclusive, TDP1 cell noCPT inconclusive, HT1080-NT tox inconclusive, IL-1B inflam inh inactive, ELG1 DNA repair inconclusive and HT1080 IDH1KD tx inconclusive.
For O=C(CSc1nnnn1-c1ccccc1)Nc1ccccc1 the results were TDP1 cell CPT -1%, TDP1 cell noCPT 1%, HT1080-NT tox 10%, IL-1B inflam inh -1, ELG1 DNA repair 3% and HT1080 IDH1KD tx 5%.
COc1ccccc1Cc1nc2ccccc2nc1SCC(=O)Nc1ccc2c(c1)OCO2 was read as TDP1 cell CPT 0% and TDP1 cell noCPT -16%.
Screening NC(CCc1ccccc1)c1csc(Nc2ccccn2)n1 (configuration not stated) returned TDP1 cell CPT inconclusive, TDP1 cell noCPT inconclusive, HT1080-NT tox inconclusive, IL-1B inflam inh inconclusive and HT1080 IDH1KD tx 16µM*.
Screening CCOc1ccc(NC(=S)N(CCCN2CCOCC2)Cc2cn(C)c3ccccc23)cc1 returned TDP1 cell CPT inconclusive, TDP1 cell noCPT 15µM*, HT1080-NT tox -11%, IL-1B inflam inh -11, ELG1 DNA repair inconclusive and HT1080 IDH1KD tx -8%.
For c1ccc(-c2ccncc2)nc1 the results were TDP1 cell CPT -8%, TDP1 cell noCPT -1%, HT1080-NT tox 7%, IL-1B inflam inh -2, ELG1 DNA repair 21% and HT1080 IDH1KD tx 12%.
Screening COc1cc(/C=C/c2nc3ccccc3nc2/C=C/c2cc(OC)c(OC)c(OC)c2)cc(OC)c1OC returned TDP1 cell CPT 1.3µM* and TDP1 cell noCPT 4.5µM*.
`CC(=O)Nc1cc(-c2ccccc2CN(C)C)cn2c(-c3ccc(F)c(Cl)c3)cnc12` gave TDP1 cell CPT inconclusive, TDP1 cell noCPT inconclusive, HT1080-NT tox 14%, IL-1B inflam inh -17 and HT1080 IDH1KD tx 0%.
For CCOc1ccc(CC(=O)NCCS(=O)(=O)N2CCN(c3ccccc3OC)CC2)cc1 the results were TDP1 cell CPT 12µM* and TDP1 cell noCPT 21µM*.
Cc1ccc(NC(=O)C2CCN(S(=O)(=O)c3ccccc3)CC2)cc1 was read as TDP1 cell CPT -14%, TDP1 cell noCPT -30%, HT1080-NT tox 3%, IL-1B inflam inh -13, ELG1 DNA repair -23% and HT1080 IDH1KD tx 1%.
`Cc1c(Nc2cc(Cl)c3nonc3c2[N+](=O)[O-])c(=O)n(-c2ccccc2)n1C` gave TDP1 cell CPT 1.3µM*, TDP1 cell noCPT 2.1µM*, HT1080-NT tox 3.7µM*, IL-1B inflam inh -105*, ELG1 DNA repair inconclusive and HT1080 IDH1KD tx inconclusive.
For O=c1c2c(nc3c(-c4ccc(Cl)cc4)c[nH]n13)CCCC2 the results were TDP1 cell CPT 3.5µM*, TDP1 cell noCPT 4µM*, HT1080-NT tox inconclusive, IL-1B inflam inh 46, ELG1 DNA repair 10µM* and HT1080 IDH1KD tx 7.1µM*.
O=C(/C=C/[C@H]1O[C@@H](n2cnc3c(NC(=O)c4ccccc4)ncnc32)[C@H](O)[C@@H]1O)N[C@@H](CO)Cc1c[nH]c2ccccc12 was read as TDP1 cell CPT -2%, TDP1 cell noCPT 2%, HT1080-NT tox inconclusive, IL-1B inflam inh -23 and HT1080 IDH1KD tx 13%.
`COc1ccc(-n2c(=O)c(-c3ccccc3)nc3cnc(N4CCNCC4)nc32)cc1` gave TDP1 cell CPT -9% and TDP1 cell noCPT 5%.
`Cc1ccc(NC(=O)C2CCCN(c3cnccn3)C2)cc1Cl` (configuration not stated) gave TDP1 cell CPT inconclusive and TDP1 cell noCPT 23µM*.
For CCOC(=O)c1cccc(NC(=O)C(C)n2c(C)c3cnn(-c4ccccc4)c(=O)c3c2C)c1 (configuration not stated) the results were TDP1 cell CPT inconclusive and TDP1 cell noCPT -24%.
`COc1ccc(N2CCN(C(=O)c3cc(-c4cccs4)nc4ccccc34)CC2)cc1` gave TDP1 cell CPT inconclusive, TDP1 cell noCPT inconclusive, HT1080-NT tox -16%, IL-1B inflam inh -22, ELG1 DNA repair inconclusive and HT1080 IDH1KD tx -8%.
Cc1cc(-c2ccccc2)nc(N/N=C/c2ccccc2)n1 was read as TDP1 cell CPT 21µM*, TDP1 cell noCPT 23µM*, HT1080-NT tox 0%, IL-1B inflam inh -7, ELG1 DNA repair inconclusive and HT1080 IDH1KD tx -7%.
